Laboratory results taken from PubChem BioAssay (EPA / NIEHS).
Activity calls are given as the source filed them. The calls were made as follows: active = hit-call score of the fitted dose curve at least 0.9, where 1 is the maximum; inactive = score below 0.9.

read-out: Fatty acid synthase (Homo sapiens) (UniProt P49327); assay: LTEA_HepaRG_FASN: Life Technologies and Expression Analysis (LTEA) Assay for Fatty Acid Synthase (FASN) using HepaRG (AID 2283448); details: mRNA level, 48 h; actives raise or lower the signal
Experimental: LTEA_HepaRG is a cell based, multiplexed-readout assay that uses HepaRG, a human liver cell line, with measurements taken at 48 hours after chemical dosing on a 96-well plate.LTEA_HepaRG_FASN is one of 102 assay component(s) measured in the LTEA HepaRG cell culture assay. It is a marker of Steatosis.Data from the assay component LTEA_HepaRG_FASN was analyzed into 1 endpoint. This assay endpoint, LTEA_HepaRG_FASN, was analyzed with bidirectional fitting relative to DMSO as the negative control and baseline of activity. Using a type of inducible reporter, measures of mRNA induction for gain or loss-of-signal activity can be used to understand regulation of transcription factor activity. To generalize the intended target to other relatable targets, this assay endpoint is annotated to the lyase intended target family, where the subfamily is fatty acid synthase.
A total of 1060 chemcials from the ToxCast library were tested in eight-point concentration-response experiments. Cell culture and cytotoxicity assays were conducted at Thermo Fisher Scientific's Custom Services facility (Madison, WI). A single lot of human HepaRG cells (Thermo Fisher Scientific, Frederick, MD) was used for the cell culture experiments. 96-well format collagen type I coated plates of human HepaRG cells were prepared using established methods. Briefly, cryopreserved HepaRG cells were thawed, plated at a density of approximately 100,000 cells/well in HepaRG Thaw, Plate, and General Purpose media (HPRG770, Thermo Fisher Scientific), and incubated for 48 hours. 0.5% DMSO was selected as vehicle control to balance the requisite need of DMSO in HepaRG cultures to maintain differentiation (for example, baseline metabolism, proportions of hepatocytes vs. cholangiocytes), while enabling further hepatic receptor pathway activation (for example, PXR and CAR) in response to chemical exposure. 48 hours after plating, the culture medium was replaced with HepaRG Serum-Free Incudtion Media. Cells were exposed to each test chemical in duplicate and maintained in CO2 incubators for another 48 hours. Chemical plates were thawed to room temperature and 200x concentrations of treatment groups were prepared. 8-point conentration-reponse curves were made with the highest exposure at 100 uM, followed by half-log dilutions, all in 0.5% DMSO. Each test plate contained variouse controls, induction positive controls (1mM phenobarbital), cytotoxicity positive controls ([…] aflatoxin B1), vehicle controls (0.5% DMSO), and total lysis controls (0.5% DMSO). Cell morphology images were taken using an Essen IncuCyte FLR automated microscope, with six 96-well plates imaged in about 24 minutes. Images were captured and exported and JPEG files. Spent culture media was transfered to black-well plates for the LDH assay, and remaining media was sorted at -80 C for later use. Cells were treated with RLT buffer and frozen until shipped for gene expression analysis. Total RNA was isolated from the cell suspension in 75 uL of Buffer RLT (Qiagen, Germantown, MD 20874) by Quintiles/Expression Analysis (Durham, NC) using a custom isolation procedure. Total RNA from each plate well was transferred to a preamplification plate. Fluidigm's 96.96 Dynamic ArrayTM (Fluidigm, Amsterdam, the Netherlands) technology was used for gene expression analyses by quantitative reverse transcription polymerase chain reaction (qRT-PCR, performed by Quintiles/Expression Analysis, Durham, NC)89. Standard TaqManTM Assays (Applied Biosystems/ThermoFisher Scientific, Foster City, CA) were used to assess the expression of 93 genes selected based on their selectivity and sensitivity to important hepatic receptors known to be modulated by environmental chemicals; importance in human hepatocyte functionality; and hepatotoxicity. […]

Fatty acid synthase (Homo sapiens), sequence (P49327 whole entry, looked up): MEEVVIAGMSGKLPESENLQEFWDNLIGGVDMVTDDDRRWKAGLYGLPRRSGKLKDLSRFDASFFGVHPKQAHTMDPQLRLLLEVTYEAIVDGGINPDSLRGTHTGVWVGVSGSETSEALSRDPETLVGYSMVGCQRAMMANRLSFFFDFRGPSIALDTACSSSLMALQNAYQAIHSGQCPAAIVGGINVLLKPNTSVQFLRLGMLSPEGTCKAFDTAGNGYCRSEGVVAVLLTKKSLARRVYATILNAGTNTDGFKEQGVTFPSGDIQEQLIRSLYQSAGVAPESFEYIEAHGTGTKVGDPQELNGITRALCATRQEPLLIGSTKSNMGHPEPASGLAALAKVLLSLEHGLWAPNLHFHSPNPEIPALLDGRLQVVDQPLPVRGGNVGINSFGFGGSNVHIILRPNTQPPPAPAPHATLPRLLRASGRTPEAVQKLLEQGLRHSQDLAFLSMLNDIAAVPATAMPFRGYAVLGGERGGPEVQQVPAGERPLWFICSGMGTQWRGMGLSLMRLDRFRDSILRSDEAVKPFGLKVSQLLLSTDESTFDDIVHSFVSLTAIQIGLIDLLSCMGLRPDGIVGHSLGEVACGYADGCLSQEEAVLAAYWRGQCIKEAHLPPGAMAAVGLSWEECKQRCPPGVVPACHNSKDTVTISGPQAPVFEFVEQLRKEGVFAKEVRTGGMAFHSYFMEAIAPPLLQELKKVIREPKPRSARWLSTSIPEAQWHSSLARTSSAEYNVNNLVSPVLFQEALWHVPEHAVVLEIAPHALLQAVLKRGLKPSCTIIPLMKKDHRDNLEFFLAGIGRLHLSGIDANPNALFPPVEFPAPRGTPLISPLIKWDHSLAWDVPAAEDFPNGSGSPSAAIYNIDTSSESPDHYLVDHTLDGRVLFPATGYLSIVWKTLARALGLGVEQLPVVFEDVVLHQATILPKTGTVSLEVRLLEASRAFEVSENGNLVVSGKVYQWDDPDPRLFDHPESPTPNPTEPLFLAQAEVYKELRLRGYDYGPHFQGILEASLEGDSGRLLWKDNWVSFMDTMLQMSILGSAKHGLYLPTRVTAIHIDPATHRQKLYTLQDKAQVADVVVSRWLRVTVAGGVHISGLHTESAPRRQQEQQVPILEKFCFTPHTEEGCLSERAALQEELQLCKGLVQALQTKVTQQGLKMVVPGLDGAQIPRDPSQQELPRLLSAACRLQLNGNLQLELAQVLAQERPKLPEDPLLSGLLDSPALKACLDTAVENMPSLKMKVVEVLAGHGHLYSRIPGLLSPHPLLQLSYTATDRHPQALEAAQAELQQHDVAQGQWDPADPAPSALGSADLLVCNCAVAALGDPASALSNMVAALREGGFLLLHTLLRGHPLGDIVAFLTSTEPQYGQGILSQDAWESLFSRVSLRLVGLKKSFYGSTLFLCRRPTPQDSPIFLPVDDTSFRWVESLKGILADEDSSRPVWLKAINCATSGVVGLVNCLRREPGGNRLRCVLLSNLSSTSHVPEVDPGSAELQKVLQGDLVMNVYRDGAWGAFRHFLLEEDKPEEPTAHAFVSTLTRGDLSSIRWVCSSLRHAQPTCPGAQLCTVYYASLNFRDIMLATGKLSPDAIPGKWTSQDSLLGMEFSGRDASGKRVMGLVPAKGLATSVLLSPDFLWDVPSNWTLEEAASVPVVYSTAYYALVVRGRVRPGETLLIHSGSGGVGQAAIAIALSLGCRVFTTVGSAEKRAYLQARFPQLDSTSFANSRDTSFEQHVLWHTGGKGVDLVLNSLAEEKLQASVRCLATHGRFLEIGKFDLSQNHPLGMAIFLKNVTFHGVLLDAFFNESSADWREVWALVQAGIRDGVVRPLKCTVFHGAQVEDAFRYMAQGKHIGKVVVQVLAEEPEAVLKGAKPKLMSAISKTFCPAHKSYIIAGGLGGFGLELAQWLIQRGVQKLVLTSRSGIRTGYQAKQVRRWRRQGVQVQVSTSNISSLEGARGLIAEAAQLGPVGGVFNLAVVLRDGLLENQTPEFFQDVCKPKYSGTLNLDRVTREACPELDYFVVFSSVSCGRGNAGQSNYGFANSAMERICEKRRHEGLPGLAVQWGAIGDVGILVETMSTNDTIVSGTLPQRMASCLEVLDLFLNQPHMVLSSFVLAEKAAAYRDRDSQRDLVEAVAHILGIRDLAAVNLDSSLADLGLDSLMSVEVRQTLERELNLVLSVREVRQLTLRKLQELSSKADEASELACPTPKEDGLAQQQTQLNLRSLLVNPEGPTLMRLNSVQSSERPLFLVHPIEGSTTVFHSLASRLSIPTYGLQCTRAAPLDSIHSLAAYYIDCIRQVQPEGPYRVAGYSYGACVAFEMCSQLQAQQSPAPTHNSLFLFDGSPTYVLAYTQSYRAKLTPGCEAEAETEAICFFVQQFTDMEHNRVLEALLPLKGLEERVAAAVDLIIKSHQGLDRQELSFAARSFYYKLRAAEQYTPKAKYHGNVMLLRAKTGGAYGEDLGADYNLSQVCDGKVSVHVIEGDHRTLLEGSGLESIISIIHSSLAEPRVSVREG

| SMILES | outcome | AC50 |
| --- | --- | --- |
| O=S(=O)(O)c1ccc(N=Nc2c(O)ccc3cc(S(=O)(=O)O)ccc23)cc1 | inactive |  |
| CC(=O)c1ccccc1 | inactive |  |
| O=C(NO)C1(NS(=O)(=O)c2ccc(Oc3ccc(F)cc3)cc2)CCOCC1 |  | 50 µM (active) |
| Cc1nc(-c2ccccn2)ncc1C(=O)Nn1cc(C)c2cc(F)ccc21 | inactive |  |
| c1ccc2c(c1)-c1cccc3c1c-2cc1ccccc13 |  | 13.7 µM (active) |
| C=CN1CCCC1=O | inactive |  |
| O=S1(=O)CCCO1 | inactive |  |
| OC(Cn1cncn1)(Cn1cncn1)c1ccc(F)cc1F | inactive |  |
| C[C@]12C=CC(=O)C=C1CC[C@H]1[C@@H]3C[C@@H](O)[C@](O)(C(=O)CO)[C@@]3(C)C[C@H](O)[C@@]12F | inactive |  |
| OCc1ccccc1 | inactive |  |
| Nc1ccn([C@@H]2O[C@H](CO)[C@@H](O)[C@@H]2O)c(=O)n1 | inactive |  |
| O=C1CN(N=Cc2ccc([N+](=O)[O-])o2)C(=O)N1 | inactive |  |
| CCOC(N)=O | inactive |  |
| CCOc1ccc2[nH]cc(C(=O)NCc3ccccc3)c(=O)c2n1 | inactive |  |
| O=C(O)[C@H](O)[C@@H](O)C(=O)O | inactive |  |
| CCCCCOC(C)=O | inactive |  |
| NC(=O)NN=Cc1ccc([N+](=O)[O-])o1 |  | 50 µM (active) |
| OCC(CO)(CO)CO | inactive |  |
| COCc1nnc(-c2ccc[n+]([O-])c2)n1-c1c(Cl)c(Cl)cc2[nH]c(=O)c(=O)[nH]c12 | inactive |  |
| CCCOc1ccc(S(=O)(=O)N2CCN(CC)CC2)cc1-c1nc2c(CC)n(Cc3ccccn3)nc2c(=O)[nH]1 |  | 50 µM (active) |

| SMILES | outcome | AC50 |
| --- | --- | --- |
| NC(=O)N(O)[C@@H]1COc2cc(OCc3ccccc3)ccc21 | inactive |  |
| CC1(C)C(=O)N(Cl)C(=O)N1Cl | inactive |  |
| COc1cc(C(C)C)c2c(c1)S(=O)(=O)N(COc1cc(=O)n3cccc(OCCN4CCCCC4)c3n1)C2=O |  | 20.7 µM (active) |
| c1ccc2cc3ccccc3cc2c1 | inactive |  |
| COS(C)(=O)=O | inactive |  |
| CCCCC(CC)C(=O)OCCOCCOCCOC(=O)C(CC)CCCC (stereo not given) | inactive |  |
| Cc1ccc(S(=O)(=O)NC(=O)NN2CCCCCC2)cc1 | inactive |  |
| CCc1cccc(CC)c1N | inactive |  |
| CCCCCCCC/C=C\CCCCCCCC(=O)OC[C@@H](O)[C@H]1OC[C@H](O)[C@H]1O | inactive |  |
| Cc1ncc([C@@H](CCCCCCc2ccc3c(n2)NCCC3)CC(=O)O)cn1 | inactive |  |
| CCCCCCCCCCCCCCCCOS(=O)(=O)O | inactive |  |
| O=c1[nH]cnc2c1ncn2[C@H]1CC[C@@H](CO)O1 | inactive |  |
| CCc1ccc(O)c(C(C)(C)C)c1 | inactive |  |
| OC[C@H]1O[C@@](CO)(O[C@H]2O[C@H](CO)[C@@H](O)[C@H](O)[C@H]2O)[C@@H](O)[C@@H]1O | inactive |  |
| CCCC(CCC)C(=O)O | inactive |  |
| CC[C@H](C)C(=O)O[C@H]1C[C@H](O)C=C2C=C[C@H](C)[C@H](CC[C@@H](O)C[C@@H](O)CC(=O)O)[C@H]21 |  | 3.08 µM (active) |
| NC(N)=O | inactive |  |
| COc1cc2c(c(OC)c1OC)-c1ccc(OC)c(=O)cc1[C@@H](NC(C)=O)CC2 |  | 0.0575 µM (active) |
| CCCCOC(=O)c1ccccc1 | inactive |  |
| CNC(C)=O | inactive |  |
